# Test results: paper PMC4336329 (PLoS ONE, 2015)
# Hit rate of the full screen: of about 310,000 compounds, about 14,000 (4.5%) showed an effect of 50% or more. The effect is printed as a negative number. The list comes from a sample in which strong results are over-represented; it also holds similar structures and randomly drawn compounds.
# Biological target: human ether-à-go-go-related gene (hERG) potassium channel (human, UniProt Q12809)
# Experiment: primary screen, population patch clamp on CHO cells stably expressing hERG; higher = less effect of the substance
# 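Note: peak tail current of the secondary pulse compared with the same well before compound.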
# Sequence of human ether-à-go-go-related gene (hERG) potassium channel (Q12809 whole entry, looked up): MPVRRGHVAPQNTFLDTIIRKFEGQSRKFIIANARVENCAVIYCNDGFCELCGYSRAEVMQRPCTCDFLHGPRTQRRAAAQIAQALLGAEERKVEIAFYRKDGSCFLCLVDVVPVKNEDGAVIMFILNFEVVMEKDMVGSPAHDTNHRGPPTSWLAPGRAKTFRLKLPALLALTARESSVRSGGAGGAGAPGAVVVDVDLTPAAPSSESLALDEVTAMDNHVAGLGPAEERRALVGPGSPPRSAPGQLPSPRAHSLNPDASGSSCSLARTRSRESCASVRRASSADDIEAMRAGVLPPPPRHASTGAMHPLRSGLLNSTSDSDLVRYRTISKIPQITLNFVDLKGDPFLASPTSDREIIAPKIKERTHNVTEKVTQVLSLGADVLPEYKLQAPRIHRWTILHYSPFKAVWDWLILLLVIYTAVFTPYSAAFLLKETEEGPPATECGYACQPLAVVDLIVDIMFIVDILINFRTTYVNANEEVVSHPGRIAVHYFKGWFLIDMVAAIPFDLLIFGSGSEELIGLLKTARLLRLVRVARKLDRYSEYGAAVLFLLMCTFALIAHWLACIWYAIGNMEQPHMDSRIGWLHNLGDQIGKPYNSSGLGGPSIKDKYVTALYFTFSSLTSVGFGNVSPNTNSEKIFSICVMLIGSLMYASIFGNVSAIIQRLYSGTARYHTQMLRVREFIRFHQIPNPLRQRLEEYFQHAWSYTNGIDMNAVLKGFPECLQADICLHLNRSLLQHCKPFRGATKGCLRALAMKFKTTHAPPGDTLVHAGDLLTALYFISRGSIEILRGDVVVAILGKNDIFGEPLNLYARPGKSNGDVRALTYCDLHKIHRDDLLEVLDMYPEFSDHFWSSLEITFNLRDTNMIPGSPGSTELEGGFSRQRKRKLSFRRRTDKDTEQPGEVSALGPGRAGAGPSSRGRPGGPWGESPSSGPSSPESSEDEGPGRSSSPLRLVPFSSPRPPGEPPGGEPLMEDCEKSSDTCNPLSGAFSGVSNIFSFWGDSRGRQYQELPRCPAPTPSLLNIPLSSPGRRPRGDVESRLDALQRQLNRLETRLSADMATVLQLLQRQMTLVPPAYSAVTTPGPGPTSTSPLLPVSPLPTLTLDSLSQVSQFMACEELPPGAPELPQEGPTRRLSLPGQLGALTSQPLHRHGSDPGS
row,Compound,"hERG current change (%, negative = inhibition) at 10uM [%]"
1,CC(=O)c1cccc(NC(=O)COC(=O)c2ccccc2C)c1,-14.4
2,COc1cccc(-c2cc(=O)c3cc(NC(=O)c4ccc(N(C)C)cc4)ccc3[nH]2)c1,16.2
3,NCc1cccc(CNc2ccc([N+](=O)[O-])cc2C(N)=O)c1,-19.9
4,O=C(NCC1(N2CCCCC2)CCCCC1)c1ccc(NS(=O)(=O)c2ccc(F)cc2)cc1,-42.9
5,Cc1ccc(C)c(NC(=O)c2nnn(Cc3ccccc3)c2N)c1,-6.11
6,CCn1c(N2CCN(S(=O)(=O)CC)CC2)nc2ccccc21,-37.7
7,O=C(Nc1ccc(Cl)cc1)Nc1nc(-c2ccccc2)cs1,11.3
8,COc1ccc(CN2CCC(n3nccc3NC(=O)CCCc3ccccc3)CC2)cc1C,-93.3
9,N#Cc1nc(COc2ccc(F)cc2)oc1NCCN1CCOCC1,-12.9
10,Cc1ccc(OCC(=O)N2CCN(C(=O)c3cccnc3)CC2)cc1,-4.29
11,Cn1c(=O)[nH]c(=O)c2c1nc(N1CCOCC1)n2CC(O)COc1ccccc1 (stereo not shown),6.81
12,Cc1ccc2c(c1)C(c1ccccc1)N(C(=O)c1ccccc1)CC(=O)N2 (stereo not shown),-7.17
13,COC(=O)c1ccccc1NC(=S)NC(=O)COc1ccccc1Cl,-4.5
14,N#Cc1c(-c2ccccc2)ccn(Cc2cccc(Cl)c2)c1=O,8.43
15,Cc1ccc(-n2nc(C)c(/C=N/NC(=O)c3cccs3)c2Cl)cc1,5.12
16,Cl.N=c1c2c(n(Cc3ccccc3)c3c1CCC3)CCC2,-0.485
17,CCCc1nc2ccccc2c(=O)n1-c1ccc(C(=O)OCC)cc1,13.5
18,Cn1nccc1C(=O)N/N=C/c1cccnc1,-14.8
19,COC(=O)c1ccc(NC(=O)CN2CCCC2)cc1,5.33
20,CCCCNC(=O)COC(=O)c1ccc(F)cc1Cl,-10.8
21,O=C(Cc1cccs1)Nc1ccc(S(=O)(=O)N2CCCCC2)cc1,5.37
22,O=C(CCNS(=O)(=O)c1ccc2c(c1)CCC(=O)N2)NCc1ccc2c(c1)OCO2,0.608
23,COc1ccc(NC(=O)c2cc3ccccc3o2)cc1OC,-3.22

row,Compound,"hERG current change (%, negative = inhibition) at 10uM [%]"
1,COCCNC(=O)/C(C#N)=C/c1ccc(O)cc1,10.6
2,COc1ccc(S(=O)(=O)NNC(=O)c2csc(-n3nc(C)cc3C(F)(F)F)n2)cc1,19.9
3,CCCN1CCN(C(=O)c2ccc3nc(CC)c(CC)nc3c2)CC1,1.54
4,COc1cc(CN2CCCC(CO)(Cc3cccc(Cl)c3)C2)cc2c1OCO2 (stereo not shown),-68.1
5,CC(=O)c1ccc2c(c1)C1C(Cl)C(Sc3ccccc3[N+](=O)[O-])CC1C(c1ccccc1)N2 (stereo not shown),15.1
6,COc1ccc(OCC(O)Cn2c(=N)n(CCN3CCOCC3)c3ccccc32)cc1.Cl (stereo not shown),-34.7
7,O=C(c1sc2ccccc2c1Cl)N1CCN(c2ncccn2)CC1,-9.78
8,Nc1c(C(=O)NC2CCCC2)c2nc3ccccc3nc2n1CC1CCCO1 (stereo not shown),-4.67
9,CCN1CCN(c2ncc(C(=O)Nc3ccccc3C(=O)OC)c3ccccc23)CC1,-47.2
10,CCCCOC(=O)Cn1c(=O)c2c(nc3n2CCCCN3c2ccc(C)cc2)n(C)c1=O,-52.8
11,Cc1ccc(NC(=O)c2cccc(C(F)(F)F)c2)cc1NC(=O)c1[nH]cnc1C(N)=O,-1.07
12,Cc1cc(C)c(S(=O)(=O)NCCCn2ccnc2)cc1C,4.04
13,Cc1cc(=O)oc2cc(OCCCN3C(=O)c4ccccc4C3=O)ccc12,10.4
14,Cc1ccc(S(=O)(=O)c2cnc(-c3ccccc3)nc2N2CCN(C)CC2)cc1,-49.1
15,Cl.O=C1c2cccc3cccc(c23)C(=O)N1CC1CCN(CC(O)COCc2ccc3c(c2)OCO3)CC1 (stereo not shown),-75.3
16,O=S(CC1CC1(Cl)Cl)CC1CC1(Cl)Cl (stereo not shown),3.18
17,O=C1CN(C(=O)CN2CCCC2)C(c2ccccc2)c2cc(Br)ccc2N1 (stereo not shown),-46.6
18,COc1cccc(NC(=O)N2CCOCC2)c1,-14.8
19,CNC(=O)/C=C/c1cccc(C(F)(F)F)c1,4.99
20,COc1cccc(-n2ccnc2SCC(=O)Nc2cc(C)on2)c1,14.1
21,COc1cc(C)c(NC(=O)COc2cccc3c2OC(C)(C)C3)cc1OC,-7.8
22,Cc1ccc(C(=O)O/N=C\c2ccc(N3CCCCC3)c([N+](=O)[O-])c2)cc1,12.8
23,Cc1cc(OCC(=O)NCc2ccccn2)c2c(C)c(C)c(=O)oc2c1,-11.2

row,Compound,"hERG current change (%, negative = inhibition) at 10uM [%]"
1,Cc1ccc(-n2c3nc(=O)[nH]c(=O)c-3cc3cc([N+](=O)[O-])ccc32)cc1,-57.6
2,Cc1ccccc1-c1noc(CCC(=O)NCc2ccco2)n1,-2.05
3,CO/N=C/c1ccc(N2CCN(C(=O)c3ccc(F)cc3)CC2)c([N+](=O)[O-])c1,-78.3
4,COC(=O)c1cccc(C(=O)N2CCCC(C(=O)c3cc(F)ccc3F)C2)c1 (stereo not shown),-21
5,Cc1cc(NC(=O)CSCC(=O)N2CCN(c3cccc(C(F)(F)F)c3)CC2)no1,-11.3
6,O=c1cc(CO)occ1OCc1c(F)cccc1Cl,9.21
7,O=C1c2ccccc2C(=O)C1(CO)c1ccccc1,27.7
8,Cn1c(CO)cnc1SCc1ccc(Cl)cc1,0.94
9,Cc1ccc2nc(-c3ccncc3)cc(C(=O)Nc3ccc4c(c3)OCCO4)c2c1,3.46
10,CN(CC(=O)N1CCN(c2ccc(F)cc2)CC1)S(=O)(=O)c1ccc(F)cc1,-53.2
11,COC(=O)C1CCN(Cc2ccc(C)cc2)CC1,-22.2
12,COC(=O)c1ccc(Oc2nc(NC(C)C)nc(N(C)C)n2)cc1,12.5
13,O=C(COC(=O)c1cccnc1Nc1ccccc1F)NCCN1C(=O)CSC1=O,-27.7
14,O=C(NCC(=O)N(CCN1CCOCC1)C(C(=O)NC1CCCC1)c1cccnc1)c1cccs1 (stereo not shown),13.1
15,O=C(CSc1nnc(-c2ccccc2)o1)N1CCOCC1,6.37
16,COC(=O)c1[nH]c2ccccc2c1Sc1ccccc1,11.9
17,Cc1noc(C)c1COc1ccc(C(=O)N2CCN(c3ccccc3F)CC2)cc1,-55
18,CCS(=O)(=O)N1CCN(c2cnn(-c3ccccc3)c(=O)c2Cl)CC1,-29
19,Cc1c(Cl)cnc(NC(=O)COC(=O)c2ccc3ncsc3c2)c1Cl,-2.49
20,O=C(c1ccc2c(c1)OCCCO2)N1CCCCC1,11.7
21,COc1ccc(N(C(=O)/C=C/c2ccc(OC)c(OC)c2)C2=CC3CCC(C2)N3C)cc1.Cl (stereo not shown),-69.6
22,COc1cc([N+](=O)[O-])ccc1NC(=O)NCC1CCN(Cc2ccc(Cl)cc2)CC1,-60.9
23,CCOC(=O)C1CCN(C(=S)NC2CC3C=CC2C3)CC1 (stereo not shown),-54.3

row,Compound,"hERG current change (%, negative = inhibition) at 10uM [%]"
1,COc1ccc(N(CC(=O)NCCSCc2ccco2)S(=O)(=O)c2ccc(C)cc2)cc1,-17.9
2,Cc1nc2ccccc2n1CCN1CCOCC1.Cl,23.3
3,O=C(N/N=C/c1cccc([N+](=O)[O-])c1)C1COc2ccccc2O1 (stereo not shown),-29.1
4,CCc1ccc(OCC(=O)N2CCN(CC(=O)Nc3ccccc3Cl)CC2)cc1,-80.7
5,O=C(c1ccco1)N1CCN(C(=S)Nc2cccc([N+](=O)[O-])c2)CC1,-63.3
6,Cc1nc2nc(C)c(CCC(=O)N3CCN(c4ccccc4)CC3)c(C)n2n1,-56.2
7,O=C(NCC1CCN(Cc2ccc(Cl)cc2)CC1)C1CCCN(c2ncnc3c2nc2n3CCCCC2)C1 (stereo not shown),-65.7
8,CN(C)C(=O)CCC(=O)N1CCCC(C(=O)c2ccc3c4c(cccc24)CC3)C1 (stereo not shown),-20.2
9,Cc1ccc(C(=O)N(C)Cc2ccc(N3CCOCC3)cc2)cc1S(=O)(=O)NCc1ccccc1,-55.6
10,O=C(O)C1CC=C(Cl)CC1C(=O)NCc1ccccc1 (stereo not shown),6.61
11,O=C(NCc1ccco1)C(=O)NCC(c1ccco1)N1CCOCC1 (stereo not shown),13
12,N#Cc1nc(COc2ccc(F)cc2)oc1NCCCn1ccnc1,-64.2
13,CCCCN=C1CC(C)(C)CC(=O)/C1=C(/O)CCCN1C(=O)c2ccccc2C1=O,-61.4
14,CN(C)S(=O)(=O)c1ccc2c(c1)C(=O)c1cc(S(=O)(=O)N(C)C)ccc1CC2,7.08
15,COc1ccc(C(=O)C2CCN(CC(=O)NCc3ccccc3)CC2)cc1,-46.3
16,O=S(=O)(Nc1nc2ccccc2nc1Nc1ccc(N2CCOCC2)cc1)c1cc(Cl)ccc1Cl,-0.376
17,Cc1ccc(NC(=O)c2ccc3c(c2)OCO3)cc1S(=O)(=O)N1CCOCC1,-20.3
18,Br.Cc1ccc(S(=O)(=O)CCSC(=N)N)cc1,13.1
19,COC(=O)CCCC(=O)N1CCCC(CCC(=O)NCc2ccc(F)c(F)c2)C1 (stereo not shown),0.17
20,CC(C)[C@@H](C(=O)NC1CCCC1)N1C(=O)N2CCc3c([nH]c4ccccc34)[C@@]2(C)C1=O,-12.4
21,O=C(/C=C/c1cccs1)NCc1ccccc1,-2.08
22,CCC(CC)NCc1ccc2c(c1)c1ccccc1n2CC.O=C(O)C(=O)O,-28.5
